PubChem BioAssay (NCATS)
Results filed as inconclusive are left out. Calls of active or inactive are those of the source. Unless noted, calls come from the whole dose curve; as a rule, active = well fitted curve in the direction sought with a large enough effect; inconclusive = small, poorly fitted or top-dose-only effect, or another doubt; inactive = no such curve, though single readings can be large; an effect the other way counts as inactive or inconclusive.

Columns and labels:
[1] = qHTS for differential inhibitors of proliferation of Plasmodium falciparum line GB4 (AID 1816); details: Potency: Plasmodium falciparum GB4 proliferation inhibition;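 note: parasite growth measured after 72 h incubation; 0% = vehicle DMSO and -100% = reference inhibitor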
[2] = qHTS for differential inhibitors of proliferation of Plasmodium falciparum line 3D7 (AID 1876);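 note: parasite growth measured after three days of culture; 0% = vehicle wells and -100% = reference inhibitor wells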
[3] = qHTS for differential inhibitors of proliferation of Plasmodium falciparum line D10 (AID 1877);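 note: parasites grown with compound for 72 h before DNA staining; plate controls were vehicle wells for no effect and reference inhibitor wells for full effect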
[4] = qHTS for differential inhibitors of proliferation of Plasmodium falciparum line Dd2 (AID 1882); details: Potency: Plasmodium falciparum Dd2 proliferation inhibition;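 note: series mostly up to about 29 µM; compound exposure of 72 h on infected erythrocytes; plate controls were DMSO vehicle for no effect and 0.29 µM artemisinin for full effect; nearly all actives have a fitted effect of over 65% in size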
Outline: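 SYBR Green I DNA fluorescence read-out, ex 485/em 535 nm. Signals were normalized to 0.29 uM artemisinin and DMSO wells, then corrected using vehicle-only plates flanking each stack. Parasite growth ran 72 h in erythrocytes before lysis.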

[5] = qHTS for differential inhibitors of proliferation of Plasmodium falciparum line W2 (AID 1883); details: Potency: Plasmodium falciparum W2 proliferation inhibition;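 note: parasites grown with compound for 72 h before lysis and staining; 0% = vehicle wells and -100% = control inhibitor wells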
[6] = qHTS for differential inhibitors of proliferation of Plasmodium falciparum line HB3 (AID 1886); details: Potency: Plasmodium falciparum HB3 proliferation inhibition;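 note: parasites grown with compound for 72 h before SYBR Green readout; plate controls were vehicle for no effect and reference inhibitor for full effect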
[7] = qHTS Assay for Modulators of Human Peripheral Myelin Protein 22 (PMP22) Expression/Activity (AID 1967; active = well fitted curve in the direction sought with a large enough effect in the signal ratio; the % refers to the signal ratio;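 note: 0% = untreated cells and 100% end not stated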)
Outline: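 Mouse MSC80 Schwann cells carrying Pmp22 promoter–green click beetle luciferase plus EF-alpha–red luciferase control, dosed 24 h at 37 °C. Dual-filter luminescence, overlap-corrected; %Activity from green/red ratio normalised to untreated cells, concentration-response curves fitted.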

[8] = target: Ferritin light chain (Equus caballus) (UniProt P02791); assay: qHTS Validation Assay for Identification of Novel General Anesthetics (AID 2323); note: series mostly up to about 77 µM; % is set by controls: 0 for no effect and ±100 for the full control effect
Outline: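 Horse-spleen apoferritin (10 uM) in PBS with 50% saturated 1-aminoanthracene; compounds pin-transferred, 10 min at room temperature. Fluorescence read at 380/535 nm, normalized to free 1-AMA and 1-AMA/apoferritin values; four-parameter Hill fit.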

[9] = target: ATP-dependent DNA helicase Q1 (Homo sapiens) (UniProt P46063); assay: qHTS Validation Assay for Inhibitors of RecQ-Like Dna Helicase 1 (RECQ1) (AID 2353);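 note: plate controls were DMSO vehicle for no effect and enzyme-free control for full effect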
Outline: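 50 nM RECQ1T1 preincubated 15 min with compound in Tris pH 8.0 buffer with MgCl2, DTT, Tween-20 and 2.5 ug/ml poly(dI-dC); started with 200 nM TAMRA/BHQ-2 forked duplex and 2 mM ATP. Unwinding read as fluorescence (525/598 nm), two reads 2 h apart.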

[10] = target: RecQ-like DNA helicase BLM (Homo sapiens) (UniProt P54132); assay: qHTS Validation Assay for Inhibitors of Bloom's syndrome helicase (BLM) (AID 2364);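 note: plate controls were DMSO vehicle for no effect and enzyme-free control for full effect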
Outline: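 BLM 50 nM in 25 mM Tris-HCl pH 8.0, 5 mM NaCl, 2 mM MgCl2, 1 mM DTT, 0.01% Tween-20, 2.5 ug/ml poly(dI-dC); 15 min cpd preinc, RT. Start: 200 nM forked DNA + 2 mM ATP (final). TAMRA read, 2 reads 2 h apart.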

[11] = Validation screen for small molecules that induce DNA re-replication in MCF 10A normal breast cells (AID 463097); note: 0% is about no effect; nearly all actives have a fitted effect of over 60% in size
Outline: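 MCF 10A cells exposed to compound 48 hr at 37 C, 5% CO2, then Hoechst-stained 40 min. Laser-scanning imaging of nuclear DNA content (405 nm ex, 500-530 nm em); re-replication scored as rise in nuclei with elevated fluorescence intensity.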

[12] = Quantitative high throughput screen for delayed death inhibitors of the malarial parasite plastid, 96 hour incubation (AID 488745); note: series mostly up to about 29 µM; % is set by controls: 0 for no effect and ±100 for the full control effect; nearly all actives have a fitted effect of over 70% in size
Outline: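 P. falciparum carrying an integrated firefly luciferase reporter, grown in erythrocytes (2% hematocrit, 0.1% parasitemia final) in RPMI 1640/0.5% Albumax, was exposed to compound for 96 h (two generations) at 37 C, 5% CO2. Luminescence decrease indicated growth inhibition.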

[13] = Quantitative high throughput screen for delayed death inhibitors of the malarial parasite plastid, 48 hour incubation (AID 488752); note: % is set by controls: 0 for no effect and ±100 for the full control effect; nearly all actives have a fitted effect of over 65% in size
Outline: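 Erythrocytes infected with P. falciparum carrying an integrated firefly luciferase reporter (2% hematocrit, 0.1% parasitemia final) were exposed to compounds in RPMI 1640/0.5% Albumax for 48 h at 37 C, 5% CO2. Growth inhibition was scored as reduced luminescence.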

[14] = target: M-phase phosphoprotein 8 (Homo sapiens) (UniProt Q99549); assay: qHTS Validation Assay for Inhibitors for MPP8 Chromodomain Interactions with Methylated Histone Tails (AID 488949); note: top concentration of the series differs between compounds; % is set by controls: 0 for no effect and ±100 for the full control effect; nearly all actives have a fitted effect of over 55% in size
Outline: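 MPP8 (50 nM) was pre-bound to 50 nM biotinylated H3(1-18)K9me3 peptide in PBS pH 7.4 with 0.01% Tween-20. Compounds were then added for 30 min at room temperature, and complex disruption was read by AlphaScreen with streptavidin donor and nickel-chelate acceptor beads.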

[15] = target: Transient receptor potential cation channel subfamily V member 1 (Homo sapiens) (UniProt Q8NER1); assay: HTS Assay for Compounds that Act as Enhancers of the Vanilloid Receptor 1 (AID 488979); note: 0% is about no effect
Outline: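 TRPV1-expressing cells loaded with Fluo-8 calcium dye; compounds added and calcium influx read kinetically for 3 min (agonist phase), then capsaicin at EC20 added and read 2 min more for enhancement. Fluorescence ex 480/em 520 nm.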

[16] = target: Thyrotropin receptor (Homo sapiens) (UniProt P16473); assay: qHTS Assay for Antagonists of the Thyroid Stimulating Hormone Receptor (AID 488980); note: series mostly up to about 58 µM; 0% is about no effect
Outline: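 TSHR-transfected HEK293 cells (2000/well) in HEPES-buffered HBSS with 70 uM RO 20-1724 were stimulated with 4 nM TSH (EC80, final) in the presence of compound. cAMP was measured by HTRF competition after lysis and 30 min at RT.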

[17] = target: Thyrotropin-releasing hormone receptor (Homo sapiens) (UniProt P34981); assay: qHTS for Small Molecule Agonists and Allosteric Enhancers of Human TRH Receptor: Validation Screen for Agonists (AID 493127;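 active = calcium activation more than 3 SD above the typical response in the agonist read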;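 note: intracellular calcium rise by fluo-8 fluorescence before TRH EC20 addition; 0% is about no effect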); details: TRH receptor agonist cell assay; at 2 µM; stronger effect = higher value
Outline: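 TRHR-expressing cells were plated overnight in serum-containing medium, then loaded with fluo-8 calcium dye at room temperature for 30 min–1.5 h. After a 10 s baseline, compound was pin-transferred and calcium fluorescence (ex 480/em 530) read kinetically for agonist response.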

[18] = target: Galactokinase (Homo sapiens) (UniProt P51570); assay: qHTS Validation Assay for Inhibitors of Human Galactokinase (GALK) (AID 493189); note: 0% is about no effect
Outline: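 GALK (5 nM) with 35 uM ATP and 100 uM galactose in HEPES pH 8.0 with MgCl2, NaCl, DTT and BSA. Reaction ran 1 h at room temperature. Residual ATP read by Kinase-Glo Plus luminescence.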

[19] = Validation screen for small molecules that induce DNA re-replication in SW480 colon adenocarcinoma cells (AID 504364); note: 0% is about no effect
Outline: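 SW480 cells seeded at 250 per well were exposed to compound or DMSO for 48 hr at 37 C, 5% CO2, then stained with Hoechst for 40 min. DNA content per nucleus was imaged (405 nm ex, 500-530 nm em).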

Sequence of Galactokinase (Homo sapiens) (P51570 whole entry, looked up): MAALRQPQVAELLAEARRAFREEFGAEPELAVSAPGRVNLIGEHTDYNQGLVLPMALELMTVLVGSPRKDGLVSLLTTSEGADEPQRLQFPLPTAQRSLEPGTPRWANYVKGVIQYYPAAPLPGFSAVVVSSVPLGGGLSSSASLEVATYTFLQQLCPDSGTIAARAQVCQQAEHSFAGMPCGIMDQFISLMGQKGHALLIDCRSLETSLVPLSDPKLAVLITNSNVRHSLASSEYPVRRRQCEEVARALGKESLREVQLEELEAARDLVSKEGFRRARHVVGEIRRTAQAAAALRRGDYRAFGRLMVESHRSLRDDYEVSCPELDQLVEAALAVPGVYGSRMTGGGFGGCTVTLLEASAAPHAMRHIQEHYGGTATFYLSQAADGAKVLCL
Sequence of Transient receptor potential cation channel subfamily V member 1 (Homo sapiens) (Q8NER1 whole entry, looked up): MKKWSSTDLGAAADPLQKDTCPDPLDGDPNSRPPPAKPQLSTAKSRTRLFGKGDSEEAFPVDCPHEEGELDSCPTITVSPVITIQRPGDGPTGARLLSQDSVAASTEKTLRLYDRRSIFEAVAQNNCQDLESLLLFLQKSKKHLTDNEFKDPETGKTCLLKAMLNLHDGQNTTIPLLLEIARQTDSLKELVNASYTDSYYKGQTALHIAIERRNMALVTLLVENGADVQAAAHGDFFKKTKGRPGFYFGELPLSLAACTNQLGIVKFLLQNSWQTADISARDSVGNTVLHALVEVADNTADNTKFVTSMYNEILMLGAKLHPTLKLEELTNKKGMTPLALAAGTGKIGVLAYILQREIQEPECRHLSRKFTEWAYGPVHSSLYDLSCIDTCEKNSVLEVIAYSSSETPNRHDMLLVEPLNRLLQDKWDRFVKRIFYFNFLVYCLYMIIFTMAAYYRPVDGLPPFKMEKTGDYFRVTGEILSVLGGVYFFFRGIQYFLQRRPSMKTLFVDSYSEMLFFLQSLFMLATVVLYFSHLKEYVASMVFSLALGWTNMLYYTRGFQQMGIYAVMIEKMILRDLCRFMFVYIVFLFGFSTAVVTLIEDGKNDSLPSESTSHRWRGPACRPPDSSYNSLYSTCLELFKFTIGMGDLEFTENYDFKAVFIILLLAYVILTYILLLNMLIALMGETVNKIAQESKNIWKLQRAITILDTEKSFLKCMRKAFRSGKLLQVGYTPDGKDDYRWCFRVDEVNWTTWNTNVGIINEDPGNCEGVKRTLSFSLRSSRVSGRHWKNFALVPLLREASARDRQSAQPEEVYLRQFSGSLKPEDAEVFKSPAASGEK
Sequence of M-phase phosphoprotein 8 (Homo sapiens) (Q99549 whole entry, looked up): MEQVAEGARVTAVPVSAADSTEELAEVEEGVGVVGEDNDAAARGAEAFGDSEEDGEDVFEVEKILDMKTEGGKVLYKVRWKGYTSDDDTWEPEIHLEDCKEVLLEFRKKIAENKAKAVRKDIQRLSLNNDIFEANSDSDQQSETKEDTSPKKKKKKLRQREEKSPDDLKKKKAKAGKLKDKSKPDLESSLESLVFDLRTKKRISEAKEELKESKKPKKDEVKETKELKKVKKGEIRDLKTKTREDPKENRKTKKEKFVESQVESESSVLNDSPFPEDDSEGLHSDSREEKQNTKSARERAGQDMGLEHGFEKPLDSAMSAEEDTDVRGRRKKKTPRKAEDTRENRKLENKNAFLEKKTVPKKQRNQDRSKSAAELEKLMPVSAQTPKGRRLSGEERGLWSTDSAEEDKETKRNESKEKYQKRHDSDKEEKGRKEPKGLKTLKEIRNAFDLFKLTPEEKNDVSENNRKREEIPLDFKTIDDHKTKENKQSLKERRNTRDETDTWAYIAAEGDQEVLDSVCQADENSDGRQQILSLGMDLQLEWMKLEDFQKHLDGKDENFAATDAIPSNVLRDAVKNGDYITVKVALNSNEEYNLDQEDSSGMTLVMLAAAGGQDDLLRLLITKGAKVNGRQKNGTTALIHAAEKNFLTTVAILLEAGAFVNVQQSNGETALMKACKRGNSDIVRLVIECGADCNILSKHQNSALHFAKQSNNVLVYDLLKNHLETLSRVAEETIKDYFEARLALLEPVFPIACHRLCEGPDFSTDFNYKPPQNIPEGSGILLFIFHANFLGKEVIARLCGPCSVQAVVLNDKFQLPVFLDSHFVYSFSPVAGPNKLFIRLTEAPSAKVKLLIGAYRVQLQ
Sequence of Thyrotropin receptor (Homo sapiens) (P16473 whole entry, looked up): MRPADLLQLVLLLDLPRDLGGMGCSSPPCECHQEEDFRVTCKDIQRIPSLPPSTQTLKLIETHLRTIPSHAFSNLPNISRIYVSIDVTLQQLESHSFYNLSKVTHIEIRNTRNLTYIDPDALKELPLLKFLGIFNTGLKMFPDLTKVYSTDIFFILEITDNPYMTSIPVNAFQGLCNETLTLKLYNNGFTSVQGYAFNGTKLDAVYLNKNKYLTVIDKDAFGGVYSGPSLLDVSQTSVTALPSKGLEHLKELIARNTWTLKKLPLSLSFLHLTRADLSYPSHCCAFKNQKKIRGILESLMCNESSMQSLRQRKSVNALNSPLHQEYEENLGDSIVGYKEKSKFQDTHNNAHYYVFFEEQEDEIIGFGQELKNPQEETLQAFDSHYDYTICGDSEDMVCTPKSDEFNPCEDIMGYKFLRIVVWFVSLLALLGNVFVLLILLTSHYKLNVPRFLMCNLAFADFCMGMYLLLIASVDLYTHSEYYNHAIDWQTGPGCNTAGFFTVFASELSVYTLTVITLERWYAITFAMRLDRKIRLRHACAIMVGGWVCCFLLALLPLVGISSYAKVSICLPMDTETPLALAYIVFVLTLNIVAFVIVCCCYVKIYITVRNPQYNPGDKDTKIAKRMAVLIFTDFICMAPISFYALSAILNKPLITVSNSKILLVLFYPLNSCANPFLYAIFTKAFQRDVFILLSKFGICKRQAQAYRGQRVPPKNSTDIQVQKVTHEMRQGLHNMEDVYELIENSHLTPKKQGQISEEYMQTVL
Sequence of Ferritin light chain (Equus caballus) (P02791 2-175 limits assumed): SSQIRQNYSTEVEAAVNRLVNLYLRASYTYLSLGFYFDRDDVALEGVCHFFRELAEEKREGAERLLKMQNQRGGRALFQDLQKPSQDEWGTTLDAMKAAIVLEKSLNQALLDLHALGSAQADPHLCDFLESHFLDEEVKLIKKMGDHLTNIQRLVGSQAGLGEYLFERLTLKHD
Sequence of RecQ-like DNA helicase BLM (Homo sapiens) (P54132 whole entry, looked up): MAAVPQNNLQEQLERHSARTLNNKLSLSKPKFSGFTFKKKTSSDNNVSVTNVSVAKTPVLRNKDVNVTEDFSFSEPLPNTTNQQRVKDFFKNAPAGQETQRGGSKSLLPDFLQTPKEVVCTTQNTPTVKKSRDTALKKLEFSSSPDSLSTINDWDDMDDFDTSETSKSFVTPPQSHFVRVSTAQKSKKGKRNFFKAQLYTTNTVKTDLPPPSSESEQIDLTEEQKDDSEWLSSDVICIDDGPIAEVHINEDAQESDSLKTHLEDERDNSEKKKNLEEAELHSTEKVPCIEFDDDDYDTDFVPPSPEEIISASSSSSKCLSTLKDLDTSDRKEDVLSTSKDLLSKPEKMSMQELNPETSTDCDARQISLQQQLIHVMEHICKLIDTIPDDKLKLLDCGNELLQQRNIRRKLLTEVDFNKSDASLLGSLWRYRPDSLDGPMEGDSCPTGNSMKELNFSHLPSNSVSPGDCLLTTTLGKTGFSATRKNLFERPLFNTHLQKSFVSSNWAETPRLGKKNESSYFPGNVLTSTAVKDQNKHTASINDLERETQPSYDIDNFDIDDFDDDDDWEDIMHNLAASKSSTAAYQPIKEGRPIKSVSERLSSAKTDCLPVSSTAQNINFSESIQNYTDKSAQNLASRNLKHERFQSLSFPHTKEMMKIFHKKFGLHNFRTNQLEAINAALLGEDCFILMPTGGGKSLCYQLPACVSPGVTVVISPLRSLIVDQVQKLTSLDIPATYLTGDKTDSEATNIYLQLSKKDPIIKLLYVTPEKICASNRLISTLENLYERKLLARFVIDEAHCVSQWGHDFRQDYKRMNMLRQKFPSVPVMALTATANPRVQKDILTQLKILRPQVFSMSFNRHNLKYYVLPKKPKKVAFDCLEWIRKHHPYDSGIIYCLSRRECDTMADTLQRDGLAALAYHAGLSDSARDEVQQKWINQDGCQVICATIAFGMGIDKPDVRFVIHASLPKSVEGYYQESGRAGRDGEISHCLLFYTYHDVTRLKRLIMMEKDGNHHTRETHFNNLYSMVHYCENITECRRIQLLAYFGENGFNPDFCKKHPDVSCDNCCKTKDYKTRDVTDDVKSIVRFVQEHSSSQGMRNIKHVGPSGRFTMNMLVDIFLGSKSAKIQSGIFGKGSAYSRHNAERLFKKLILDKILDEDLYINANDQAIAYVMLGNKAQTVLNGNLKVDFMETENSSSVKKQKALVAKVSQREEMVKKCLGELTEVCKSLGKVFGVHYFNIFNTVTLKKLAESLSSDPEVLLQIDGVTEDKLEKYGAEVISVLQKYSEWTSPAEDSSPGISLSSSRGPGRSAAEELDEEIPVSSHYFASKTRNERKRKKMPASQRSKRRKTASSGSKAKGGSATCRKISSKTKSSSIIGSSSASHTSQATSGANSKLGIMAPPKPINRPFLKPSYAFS
Sequence of Thyrotropin-releasing hormone receptor (Homo sapiens) (P34981 whole entry, looked up): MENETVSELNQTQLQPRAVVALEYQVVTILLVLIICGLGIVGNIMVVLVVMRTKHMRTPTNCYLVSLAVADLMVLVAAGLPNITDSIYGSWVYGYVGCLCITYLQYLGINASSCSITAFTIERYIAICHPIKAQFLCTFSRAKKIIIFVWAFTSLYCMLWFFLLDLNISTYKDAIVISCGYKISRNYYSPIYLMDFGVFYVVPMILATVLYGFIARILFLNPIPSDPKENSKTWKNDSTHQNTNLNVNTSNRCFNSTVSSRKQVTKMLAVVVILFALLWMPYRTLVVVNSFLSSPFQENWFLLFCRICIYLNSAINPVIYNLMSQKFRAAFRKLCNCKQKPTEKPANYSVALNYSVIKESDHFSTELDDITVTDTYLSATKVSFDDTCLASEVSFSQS

O=S(=O)(O)C1CCNCC1
inactive: Potency [1] | Potency [2] | Potency [3] | Potency [4] | Potency [5] | Potency [6] | outcome [7] | outcome [8] | outcome [9] | Potency [10] | Potency [11] | Potency [12] | Potency [13] | Potency [14] | outcome [15] | outcome [16] | activation [17] 0.125% | outcome [18] | Potency [19]
